Experimental data as given in PubChem BioAssay (NCATS).
Unmarked numbers belong to inactive results. Records with an inconclusive call do not appear. Entries that show only a call come without a potency. Calls of active or inactive are those of the source. Unless noted, calls come from the whole dose curve; as a rule, active = well fitted curve in the direction sought with a large enough effect; inconclusive = small, poorly fitted or top-dose-only effect, or another doubt; inactive = no such curve, though single readings can be large; an effect the other way counts as inactive or inconclusive.

Columns and labels:
[1] = qHTS to identify inhibitors of the type 1 interferon - major histocompatibility complex class I in skeletal muscle: primary screen against the NCATS LOPAC collection (AID 1347405);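 note: lytic HiBiT luminescence reporting HLA-B protein level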
In short: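 After 24 h at 37 C with compounds (7-point, 1:4.3 dilutions, 46 uM top final) plus 4 ng/ml IFN-beta, luminescence from lytic HiBiT detection was measured. HLA-B*08:01 in C25cl48 myoblasts carried an endogenous C-terminal HiBiT tag; medium lacked dexamethasone.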

[2] = qHTS to identify inhibitors of the type 1 interferon - major histocompatibility complex class I in skeletal muscle: primary screen against the NCATS Pharmaceutical Collection (AID 1347407);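 note: luminescence of HiBiT knocked into endogenous HLA-B as interferon-induced MHC class I level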
In short: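 Immortalized human myoblasts (C25cl48) with HiBiT knocked into endogenous HLA-B*08:01 were stimulated with 4 ng/ml IFN-beta and treated with compounds (8-point, 1:5, top 46 uM final) for 24 h at 37 C; HiBiT lytic luminescence read.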

[3] = qHTS for inhibitors of adenylyl cyclases using a fission yeast platform: a pilot screen against the NCATS LOPAC library (AID 1347410)
In short: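 S. pombe CHP2027 (AC9-GNAS-PDE4D2) carrying a PKA-repressed fbp1-GFP reporter was exposed to LOPAC compounds (final up to 57 µM) for 18 h at 30C in the dark, in EMM with histidine, lysine and uracil; GFP gain-of-signal read by laser scanning cytometry.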

[4] = target: Protein phosphatase 1D (Homo sapiens) (UniProt O15297); assay: Rhodamine-PBP qHTS Assay for Modulators of WT P53-Induced Phosphatase 1 (WIP1) (AID 1347425)
Protein phosphatase 1D (Homo sapiens), sequence (O15297 whole entry, looked up): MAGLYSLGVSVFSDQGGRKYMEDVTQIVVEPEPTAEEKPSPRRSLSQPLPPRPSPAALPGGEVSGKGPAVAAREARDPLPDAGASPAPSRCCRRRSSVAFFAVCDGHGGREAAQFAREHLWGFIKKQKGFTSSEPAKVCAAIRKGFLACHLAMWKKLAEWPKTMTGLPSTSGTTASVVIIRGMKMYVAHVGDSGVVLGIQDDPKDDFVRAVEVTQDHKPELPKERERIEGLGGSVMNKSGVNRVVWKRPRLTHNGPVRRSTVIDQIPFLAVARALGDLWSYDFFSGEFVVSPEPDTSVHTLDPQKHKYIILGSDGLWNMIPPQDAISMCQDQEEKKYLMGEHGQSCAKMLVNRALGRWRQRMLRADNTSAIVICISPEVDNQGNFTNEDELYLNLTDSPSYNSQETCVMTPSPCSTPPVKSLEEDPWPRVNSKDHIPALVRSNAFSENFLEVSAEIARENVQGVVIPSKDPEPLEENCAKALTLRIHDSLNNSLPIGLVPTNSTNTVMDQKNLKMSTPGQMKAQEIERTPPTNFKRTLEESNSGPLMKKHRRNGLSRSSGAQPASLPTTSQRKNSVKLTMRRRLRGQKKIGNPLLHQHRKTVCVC
In short: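 The read-out is the change in Rhodamine-PBP fluorescence (f1 - f0, ex 525/em 598 nm) as Pi is released, read each minute for 11 min. Final reaction: 5 nM WIP1, 10 uM phosphopeptide VEPPL-pS-QETFS, 10 uM Rh-PBP, 50 mM Tris-HCl pH 7.5, 30 mM MgCl2. Compound was preincubated with enzyme for 1 hour at room temperature.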

[5] = Validation qHTS assay for inhibitors of Activation Induced Cytidine Deaminase (AID): UDG Counterscreen signal (AID 1347427)
In short: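 Fluorescence at 560 nm excitation, 665 nm emission reports UDG signal after 250 mM NaOH (2x) addition and 30 min. Enzymes (AID 1 uM, UDG 2 U/mL, at 4/3x) preincubated 10 min with compound, then 4 h with 4x 250 nM DJC20/DJC23 substrate at room temperature.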

[6] = Primary qHTS for inhibitors of La Crosse Virus (LACV) - induced cell death in SH-SY5Y cells (AID 1508616);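 note: top concentration of the series differs between compounds; higher means more rescue of cells from virus-induced death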
In short: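 Rescue of virus-induced death was read as ATPLite luminescence after 6 days at 37C, scaled between DMSO wells with LACV and without virus. Cells were SH-SY5Y, 6000/well, infected at 0.01 MOI after compound addition.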

[7] = target: Calcium and integrin-binding protein 1 (Homo sapiens) (UniProt Q99828); assay: Validation qHTS for Identification of Calcium Integrin Binding protein 1 (CIB1) Competitor (AID 1508618)
Calcium and integrin-binding protein 1 (Homo sapiens), sequence (Q99828 whole entry, looked up): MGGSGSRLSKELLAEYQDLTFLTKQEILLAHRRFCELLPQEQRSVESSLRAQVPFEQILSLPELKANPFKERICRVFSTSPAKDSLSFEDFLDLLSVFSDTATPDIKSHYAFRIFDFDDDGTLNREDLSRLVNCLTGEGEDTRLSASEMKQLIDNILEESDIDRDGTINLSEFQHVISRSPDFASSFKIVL
In short: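 CIB1-GST (1 uM final) incubated 15 min at room temperature with compounds (up to 114 uM), then FITC-labelled alphaIIb peptide (100 nM) added. FP read (Ex 480/Em 540) after 15 min, pH 7.4 buffer containing 5 mM CaCl2.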

[8] = target: Calcium and integrin-binding protein 1 (Homo sapiens) (UniProt Q99828); assay: Primary qHTS for Identification of Calcium Integrin Binding Protein 1 (CIB1) Competitor (AID 1508620);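 note: GST tagged CIB1 binding a fluorescein labelled alphaIIb integrin peptide tracer; top concentration of the series differs between compounds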
In short: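 CIB1-GST (1 uM final) and compound incubated 15 min at room temperature before adding FITC-alphaIIb peptide tracer (100 nM final). Competition for binding read by fluorescence polarization (ex 480, em 540) after another 15 min at room temperature.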

[9] = Primary qHTS for small molecule stabilizers of the endoplasmic reticulum resident proteome: Secreted ER Calcium Modulated Protein (SERCaMP) assay (AID 1508630)
In short: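 The SH-SY5Y reporter protocol was run at 3 concentrations up to 38.3 uM (primary) or 11 concentrations (follow-up): 16 h compound, 100 nM thapsigargin for 4 h, then extracellular luciferase luminescence.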

[10] = A High-Content qHTS Against Drug Library for the Identification of Small Molecules that Inhibit DYT1 Early Onset Primary Dystonia-Associated Cell Pathology (AID 1645839; calls by dose curve; note: series mostly up to about 46 µM)
In short: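 High-content imaging quantified EGFP-TorsinA mislocalization in HEK293-derived cells inducibly expressing DYT1 mutant torsinA, after 48 h exposure to compound given together with tetracycline induction. Cell count served as a toxicity channel alongside %pathology.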

Papain (Carica papaya) = Papain (Carica papaya) (UniProt P00784); assay: Primary qHTS assay for inhibitors of the protease papain (AID 1645873);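 note: papain turnover of Z-FR-AMC read as the AMC fluorescence gain over 10 min; series mostly up to about 50 µM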
Papain (Carica papaya), sequence (P00784 whole entry, looked up): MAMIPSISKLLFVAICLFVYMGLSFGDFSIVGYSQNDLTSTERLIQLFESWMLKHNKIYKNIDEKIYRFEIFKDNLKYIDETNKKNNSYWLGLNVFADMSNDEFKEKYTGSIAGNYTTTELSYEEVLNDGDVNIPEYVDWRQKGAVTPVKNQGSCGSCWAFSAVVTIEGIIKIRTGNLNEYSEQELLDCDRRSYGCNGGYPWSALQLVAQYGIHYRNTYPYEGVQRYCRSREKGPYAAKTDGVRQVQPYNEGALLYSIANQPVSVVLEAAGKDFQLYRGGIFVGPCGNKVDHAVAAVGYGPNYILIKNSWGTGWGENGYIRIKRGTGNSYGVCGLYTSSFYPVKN

[11] = target: Single-stranded DNA cytosine deaminase (Homo sapiens) (UniProt Q9GZX7); assay: Validation qHTS assay for inhibitors of Activation Induced Cytidine Deaminase (AID): AID signal (AID 1347429)
Single-stranded DNA cytosine deaminase (Homo sapiens), sequence (Q9GZX7 whole entry, looked up): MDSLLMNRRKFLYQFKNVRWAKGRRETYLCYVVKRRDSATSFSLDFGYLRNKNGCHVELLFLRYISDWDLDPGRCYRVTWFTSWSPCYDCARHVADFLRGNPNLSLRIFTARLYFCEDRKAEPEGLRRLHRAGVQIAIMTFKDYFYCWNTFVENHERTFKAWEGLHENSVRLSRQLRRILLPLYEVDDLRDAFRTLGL
In short: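 Compounds (final up to 114 uM) preincubated with AID plus UDG; 250 nM DJC20/DJC23 substrate mix (4x stock) added, 4 hr at room temperature, then NaOH, 30 min. Read 1 fluorescence at 540 nm excitation, 590 nm emission.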

[12] = target: Protein phosphatase 1D (Homo sapiens) (UniProt O15297); assay: RapidFire Mass Spectrometry qHTS Assay for Modulators of WT P53-Induced Phosphatase 1 (WIP1) (AID 1347424);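 note: amount of dephosphorylated VEPPL-S-QETFS peptide product formed by WIP1; series mostly up to about 63 µM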
In short: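 RapidFire mass spectrometry measured dephosphorylated peptide after 5 min room-temperature reaction of 2 uM VEPPL-pS-QETFS with 10 nM WIP1 (50 mM Tris-HCl pH 7.5, 30 mM MgCl2, 0.1 mM EGTA, BSA), following 1 hr compound preincubation; 1 uM isotope-labelled product standard.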

[13] = target: Cytochrome P450 2D6 (Homo sapiens) (UniProt P10635); assay: Cytochrome P450 family 2 subfamily D member 6 (CYP2D6) small molecule antagonists: luciferase biochemical (cell-free) qHTS assay (AID 1645840; active = well fitted curve in the direction sought with a large enough effect in the repeat runs; an effect the other way counts as inactive or inconclusive; note: nearly all actives have a fitted effect of over 55% in size; note: potency is the fitted concentration of half-maximal effect)
Cytochrome P450 2D6 (Homo sapiens), sequence (P10635 whole entry, looked up): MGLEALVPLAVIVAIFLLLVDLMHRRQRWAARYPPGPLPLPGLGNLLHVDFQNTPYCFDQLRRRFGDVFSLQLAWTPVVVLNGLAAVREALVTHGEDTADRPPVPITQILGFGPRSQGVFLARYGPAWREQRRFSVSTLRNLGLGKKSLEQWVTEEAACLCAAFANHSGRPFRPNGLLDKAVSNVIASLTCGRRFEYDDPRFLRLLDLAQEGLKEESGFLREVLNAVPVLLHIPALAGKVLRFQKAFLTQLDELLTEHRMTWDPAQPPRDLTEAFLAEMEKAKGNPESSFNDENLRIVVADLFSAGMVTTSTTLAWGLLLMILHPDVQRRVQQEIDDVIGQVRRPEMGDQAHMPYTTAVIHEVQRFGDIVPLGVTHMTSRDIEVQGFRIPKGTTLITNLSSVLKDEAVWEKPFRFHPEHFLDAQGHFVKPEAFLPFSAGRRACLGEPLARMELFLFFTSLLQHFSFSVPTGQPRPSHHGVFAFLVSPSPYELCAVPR
In short: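 P450-Glo CYP2D6 system: proluciferin substrate converted by enzyme to luciferin, read by luminescence proportional to activity. Enzyme-substrate mix with compound 10 min at room temperature, then NADPH regeneration 1 h before detection reagent.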

[14] = target: Cytochrome P450 2C9 (Homo sapiens) (UniProt P11712); assay: Cytochrome P450 family 2 subfamily C member 9 (CYP2C9) small molecule antagonists: luciferase biochemical (cell-free) qHTS assay (AID 1645842; active = well fitted curve in the direction sought with a large enough effect in the repeat runs; an effect the other way counts as inactive or inconclusive; note: series mostly up to about 57 µM; nearly all actives have a fitted effect of over 55% in size)
Cytochrome P450 2C9 (Homo sapiens), sequence (P11712 whole entry, looked up): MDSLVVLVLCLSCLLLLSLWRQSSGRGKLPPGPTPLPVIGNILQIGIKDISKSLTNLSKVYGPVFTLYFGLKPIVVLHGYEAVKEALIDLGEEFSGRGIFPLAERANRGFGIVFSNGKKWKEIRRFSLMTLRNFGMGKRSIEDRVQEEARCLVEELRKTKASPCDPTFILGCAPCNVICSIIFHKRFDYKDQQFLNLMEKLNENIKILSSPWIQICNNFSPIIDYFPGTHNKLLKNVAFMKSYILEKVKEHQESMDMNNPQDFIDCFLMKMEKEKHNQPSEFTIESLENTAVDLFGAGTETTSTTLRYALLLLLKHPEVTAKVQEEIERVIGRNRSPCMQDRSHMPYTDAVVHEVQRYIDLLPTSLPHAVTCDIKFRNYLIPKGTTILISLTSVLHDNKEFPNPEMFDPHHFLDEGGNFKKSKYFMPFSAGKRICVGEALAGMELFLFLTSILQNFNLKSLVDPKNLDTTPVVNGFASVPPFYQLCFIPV
In short: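 P450-Glo CYP2C9 system: proluciferin substrate with enzyme in mix containing 0.4% BSA, 10 min at room temperature, then NADPH regeneration solution added and incubated 1 h at 37C. Detection reagent stopped reaction; luminescence read after 20 min as RLU.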

[15] = Counterscreen qHTS for small molecule stabilizers of the endoplasmic reticulum resident proteome: GLuc-NoTag assay (AID 1508627);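 note: SH-SY5Y cells given compound then 100 nM thapsigargin to empty ER calcium; series mostly up to about 76 µM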
In short: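 Counterscreen line: SH-SY5Y-GLuc-NoTag cells, treated with compound 19 hr before a 4 hr, 100 nM thapsigargin calcium depletion. Secreted Gaussia luciferase in the medium was measured by luminescence after coelenterazine was added (0.07x final), with cells unlysed.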

[16] = Cell Viability qHTS for small molecule stabilizers of the endoplasmic reticulum resident proteome (AID 1508629); details: cell viability counter-screen, 100 nM thapsigargin for final 4 h;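 note: human SH-SY5Y neuroblastoma cells carrying the GLuc-SERCaMP reporter; compound exposure about 46 h in total before the viability read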
[17] = qHTS to identify inhibitors of the type 1 interferon - major histocompatibility complex class I in skeletal muscle: primary screen against the NCATS Mechanism Interrogation Plate v5.0 (MIPE) Libary (AID 1347411); note: nearly all actives have a fitted effect of over 65% in size
In short: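 Luminescence from CRISPR HiBit-tagged endogenous HLA-B in human myoblasts reported MHC class I level after 24 h of IFN-beta (4 ng/ml) plus compound. Compounds ran as 11-point 1:3 series, top 46 uM final.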

[18] = target: Calcium and integrin-binding protein 1 (Homo sapiens) (UniProt Q99828); assay: Confirmatory qHTS for Identification of Calcium Integrin Binding Protein 1 (CIB1) Competitor (AID 1508617); note: nearly all actives have a fitted effect of over 65% in size
In short: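 Compounds at up to 114 uM final met 1 uM GST-tagged CIB1 for 15 min at room temperature (HEPES pH 7.4, 5 mM CaCl2). FITC-labelled alphaIIb peptide, 100 nM, added; polarization read after 15 min more.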

SMILES | Potency [1] | Potency [2] | outcome [3] | outcome [4] | outcome [5] | Potency [6] | outcome [7] | Potency [8] | Potency [9] | Potency [10] | Potency (Papain (Carica papaya)) | Potency [11] | Potency [12] | Potency [13] | Potency [14] | Potency [15] | max response [16] | Potency [17] | outcome [18]
COc1ccc(CCN(C)CCCC(C#N)(c2cc(OC)c(OC)c(OC)c2)C(C)C)cc1OC (stereo not given) | inactive | inactive | inactive | inactive | inactive | inactive | inactive | inactive | inactive | inactive | inactive | – | – | – | – | – | – | – | –
c1ccc2c(c1)CCCC2C1=NCCN1 (stereo not given) | inactive | inactive | inactive | inactive | inactive | inactive | inactive | inactive | inactive | – | inactive | inactive | – | – | – | – | – | – | –
CNCCC(Oc1ccccc1OC)c1ccccc1 (stereo not given) | inactive | inactive | – | inactive | inactive | inactive | inactive | inactive | – | – | inactive | inactive | inactive | 1740 nM (active) | inactive | – | – | – | –
CC(=O)OCC1=C(C(=O)O)N2C(=O)[C@@H](NC(=O)Cc3cccs3)[C@H]2SC1 | inactive | inactive | – | inactive | inactive | inactive | inactive | inactive | inactive | inactive | inactive | inactive | inactive | inactive | inactive | – | – | – | –
COCCc1ccc(OCC(O)CNC(C)C)cc1 (stereo not given) | inactive | inactive | inactive | inactive | inactive | inactive | inactive | inactive | inactive | – | inactive | inactive | – | – | – | – | – | – | –
CC(C)(C)NCC(O)c1cc(O)cc(O)c1 (stereo not given) | inactive | inactive | – | inactive | inactive | inactive | inactive | inactive | inactive | inactive | – | inactive | inactive | inactive | inactive | – | – | – | –
CCN(CC)CCNC(=O)c1ccc(NC(C)=O)cc1 | inactive | inactive | inactive | inactive | inactive | inactive | inactive | inactive | inactive | inactive | inactive | – | – | – | inactive | – | – | – | –
CCN1CCC[C@H]1CNC(=O)c1c(O)c(Cl)cc(Cl)c1OC | inactive | inactive | – | inactive | inactive | inactive | inactive | inactive | inactive | inactive | inactive | inactive | inactive | – | inactive | – | – | – | –
OC(CCN1CCCCC1)(c1ccccc1)C1CCCCC1 (stereo not given) | inactive | inactive | – | inactive | inactive | inactive | – | – | – | – | inactive | inactive | inactive | 1740 nM (active) | inactive | inactive | 13.7% | – | –
NC(=O)c1ncn([C@@H]2O[C@H](CO)[C@@H](O)[C@H]2O)c1O | inactive | inactive | – | inactive | inactive | inactive | inactive | – | inactive | inactive | inactive | inactive | – | inactive | inactive | – | – | inactive | inactive
CCN(Cc1ccncc1)C(=O)C(CO)c1ccccc1 (stereo not given) | inactive | inactive | – | inactive | inactive | inactive | inactive | inactive | inactive | – | inactive | inactive | inactive | inactive | – | – | – | – | –
